From PubChem BioAssay AID2284330 (EPA ToxCast) come the findings set out here.

Results filed as inconclusive are left out. The source made the active and inactive calls. The calls were made as follows: active = hit-call score of the fitted dose curve at least 0.9, where 1 is the maximum; inconclusive = response in the unintended direction; inactive = score below 0.9.

The subject of the experiment is frog Glucocorticoid Receptor (GR), gene 397897. Put plainly: ATG_frGR_EcoTox2: Attagene TRANS-FACTORIAL EcoTox-2 HepG2 Assay for frog Glucocorticoid Receptor (GR). Here is the method:
ATG_EcoTox2 is a cell-based, multiplexed assay created by modifying the existing Attagene TRANS-FACTORIAL system to include a panel of nuclear receptors from some or all the following species: human (Homo sapiens), african clawed frog (Xenopus laevis), rainbow trout (Oncorhynchus mykiss), japanese medaka (Oryzias latipes), and zebrafish (Danio rerio). The ECOTOX2-FACTORIAL format uses HepG2, a human liver cell line, with measurements taken at 24 hours after chemical dosing in a 24-well plate. ATG_frGR_EcoTox2 is one of 29 assay components calculated in the ATG_EcoTox2 assay. It is designed to make measurements of mRNA induction, a form of inducible reporter, as detected with fluorescence intensity signals by Reverse transcription polymerase chain reaction (RT-PCR) and Capillary electrophoresis technology.The assay endpoint ATG_frGR_EcoTox2 was analyzed in the positive analysis fitting direction relative to DMSO as the negative control and baseline of activity. Using a type of inducible reporter, measures of mRNA for gain-of-signal activity can be used to understand the reporter gene at the transcription factor-level as they relate to the gene for glucocorticoid receptor. Furthermore, this assay endpoint can be referred to as a primary readout, because this assay has produced multiple assay endpoints where this one serves a reporter gene function. […]
Human liver HepG2 cells are transiently transfected with multiple reporter transcription units (MRTUs) in 6-well plates using FuGene 6 reagent (Roche; 3 ml FuGene/1 mg DNA). […] A major difference between the CIS and TRANS system is that in CIS activities of endogenous TFs are measured, whereas the TRANS assay evaluates changes in activities of exogenous, chimeric NR-Gal4 proteins. […] The fragments were purified using Qiaquick PCR columns (Qiagen), analyzed on an ABI 3130xL genetic analyzer (Applied Biosystems) with peak positions identified by using a set of X-rhodamine (ROX)-labeled MapMarker1000 molecular weight standards (BioVentures). […]
For the compound `O=P(Oc1ccccc1)(Oc1ccccc1)Oc1ccccc1`, the compound was classed as inactive. As for `O=S(=O)(O)C(F)(F)C(F)(F)C(F)(F)C(F)(F)C(F)(F)C(F)(F)F`, the result was inactive.

Consider `CCCCOCN(C(=O)CCl)c1c(CC)cccc1CC`, for which the call was inactive.
